# LYPLA2 counter: LYPLA2 (human) inhibition in PME1 counter-screen. recombinant LYPLA2, FP-Rh probe fluorescence polarization. inhibition, % at 5.9 µM. actives 0.38% (n = 320,000). AID 2177;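 active means inhibition above the screen-wide mean plus 3 SD, limit set per campaign, cut at about 26% in these data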
# LYPLA1 inh: blocks human lysophospholipase 1, a PME1 counter-screen | inhibition, % at 5.9 µM | recombinant LYPLA1, FP-Rh probe fluorescence polarization | actives 0.16% (n = 320,000) | O75608;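 active means inhibition above the mean of all tested compounds plus 3 SD, set per campaign, cut at about 14% in these data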;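 further: inhibitors block serine hydrolase probe labeling of LYPLA1 so polarization falls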
# PME-1 inh: blocks human protein phosphatase methylesterase 1 | inhibition, % at 5.9 µM | recombinant PME-1, FP-Rh probe fluorescence polarization | actives 0.53% (n = 320,000) | Q9Y570;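 active means inhibition above the campaign mean of all compounds plus 3 SD, cut at about 26% in these data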;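 further: competitive labeling of PME-1 active site by serine hydrolase directed probe; inhibitors block probe labeling so polarization falls and inhibition rises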
# PREPL inhibitor: human PREPL enzyme inhibition. Q4J6C6. recombinant PREPL, fluorescence polarization activity-based probe. inhibition, % at 5.96 µM. actives 0.68% (n = 320,000). AID 2751; in the data active means inhibition above about 43%
# Target sequence (Q4J6C6 whole entry, looked up): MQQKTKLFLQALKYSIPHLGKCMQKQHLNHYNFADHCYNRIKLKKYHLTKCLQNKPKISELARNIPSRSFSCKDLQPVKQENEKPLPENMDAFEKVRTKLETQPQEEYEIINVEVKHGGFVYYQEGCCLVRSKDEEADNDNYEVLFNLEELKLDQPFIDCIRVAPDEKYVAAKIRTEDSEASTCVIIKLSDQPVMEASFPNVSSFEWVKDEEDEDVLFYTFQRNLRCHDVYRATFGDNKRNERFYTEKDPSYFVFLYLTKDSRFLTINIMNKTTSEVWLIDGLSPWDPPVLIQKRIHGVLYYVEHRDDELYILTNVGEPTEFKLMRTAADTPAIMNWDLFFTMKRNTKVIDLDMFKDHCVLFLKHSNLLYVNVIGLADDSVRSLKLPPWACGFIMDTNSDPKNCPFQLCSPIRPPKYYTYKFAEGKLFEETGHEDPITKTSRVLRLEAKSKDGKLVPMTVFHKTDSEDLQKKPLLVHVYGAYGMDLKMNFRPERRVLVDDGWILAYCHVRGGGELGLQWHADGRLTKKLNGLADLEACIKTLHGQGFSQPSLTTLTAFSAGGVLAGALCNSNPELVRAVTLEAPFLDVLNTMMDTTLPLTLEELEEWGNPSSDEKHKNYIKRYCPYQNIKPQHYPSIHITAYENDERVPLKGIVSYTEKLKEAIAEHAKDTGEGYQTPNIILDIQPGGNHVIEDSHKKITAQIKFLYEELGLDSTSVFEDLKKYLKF
# Fam108B inh: blocks mouse Fam108B hydrolase in RBBP9 counter-screen. recombinant Fam108B, FP-Rh probe fluorescence polarization. inhibition, % at 9.51 µM. actives 0.33% (n = 300,000);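 active means inhibition above the screen mean inhibition plus 3 SD, computed separately per campaign, cut at about 18% in these data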;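 further: inhibitors lower polarization as less probe binds the enzyme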
# LYPLA2 confirm: counter-screen for PME1 inhibitors: confirmation of human LYPLA2 inhibitors; shares compounds with LYPLA2 counter; recombinant LYPLA2, FP-Rh probe fluorescence polarization; inhibition, % at 5.9 µM; actives 72% (n = 1,100); AID 2232;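 active means mean inhibition across replicates above the hit cutoff set in the primary screen, cut at about 26% in these data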;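 further: blocked labeling of the enzyme by serine hydrolase FP-Rh probe lowers polarization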
# LYPLA2 ABPP: blocks human acyl-protein thioesterase 2 in gel ABPP; inhibition, % at 20 µM; actives 30% (n = 150); AID 652029; shares compounds with LYPLA2 counter; rhLYPLA2 in mouse brain proteome, gel ABPP FP-Rh;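 active means inhibition of LYPLA2 enzyme probe labeling above about 50%, limit read from the data; inactive means inhibition below that limit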;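 further: loss of FP-Rh probe labeling of the LYPLA2 gel band measured as band density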
# A number is an active result; – = inactive; · = no result given. An excerpt weighted towards active compounds, which were near 1.3% of everything screened.
SMILES,LYPLA2 counter,LYPLA1 inh,PME-1 inh,PREPL inhibitor,Fam108B inh,LYPLA2 confirm,others
CC(C)C(NC(=O)c1ccccc1NC(=O)c1ccccc1)C(=O)NCCCn1ccnc1 (centres undefined),28.6,–,–,–,–,–,
c1ccc(-c2cc3c(ccc4nonc43)nn2)cc1,–,–,–,–,–,·,
O=C1Nc2ccc([N+](=O)[O-])cc2OC1CCN1CCN(Cc2ccc3c(c2)OCO3)CC1 (centres undefined),71.7,–,–,–,–,78.9,LYPLA2 ABPP=61.0
O=C(c1cc(-c2ccc3c(c2)OCO3)on1)N1CCN(c2ccccc2)CC1,27.5,–,–,–,–,–,
O=C1c2ccc(Oc3ccc4c(c3)C(=O)N(CCCO)C4=O)cc2C(=O)N1CCCO,29.4,–,–,–,–,–,
COc1cc(-c2c(C#N)c(N)nc(SCc3ccncc3)c2C#N)cc(OC)c1OC,35,–,–,–,–,29,
COc1ccc(N2CCN(C(=O)Cc3ccc(-n4c(=O)[nH]c5ccccc5c4=O)cc3)CC2)cc1,57,–,–,–,–,51,LYPLA2 ABPP=–
COc1cccc(CCN2CCC(CNS(=O)(=O)c3cc(-c4cc(C)no4)ccc3C)CC2)c1,28.4,–,–,–,–,35.1,
O=C1CCCC(=NNC(=O)c2ccc(CN3c4cccc5cccc(c45)S3(=O)=O)cc2)C1,·,·,·,·,·,·,LYPLA2 ABPP=–
N#Cc1cccc(C#N)c1Oc1ccc(S(=O)(=O)Nc2ccc(Cl)cc2)cc1,–,–,–,–,–,·,
COc1ccc(OC)c(-c2cc(C(=O)Nc3c(C)nn(Cc4ccccc4Cl)c3C)no2)c1,39.5,–,–,–,–,28.6,
CCOC(=O)c1c(C)n(CCOc2ccccc2)c2ccc(O)cc12,–,–,–,–,–,·,
CC(C)c1ccc(NC2=NCC(=O)N2Cc2cccs2)cc1,33.9,–,–,–,–,26.4,
Cc1cc2c(NC(=O)Nc3ccc(F)cc3)cccc2nn1,44.1,–,–,–,–,54.0,LYPLA2 ABPP=–
CCOc1ccc(-n2c(SCc3ccc(C#N)cc3)nnc2-c2cccnc2)cc1,–,–,–,–,–,·,
O=C(NCCCN1CCOCC1)C(c1ccccc1)c1ccccc1,–,–,–,–,–,·,
O=C1CCCN1CCC1CCN(C2CC(=O)N(c3ccc(Cl)cc3)C2=O)CC1 (centres undefined),32.8,–,–,–,–,34.5,
Cc1cc2c(NC(=O)CC(C)(C)CC(=O)O)cccc2nn1,–,–,–,–,–,·,
O=C(CSc1ccccc1)N1CCCC(N2CCN(c3cccc(Cl)c3)CC2)C1 (centres undefined),69.3,–,–,–,–,64.0,LYPLA2 ABPP=–
CN=C1SC(CC(=O)Nc2ccc(F)cc2F)C(=O)N1/N=C(\C)c1cccc(OCC(=O)O)c1 (centres undefined),25.8,–,–,–,–,–,
CN(C(=O)c1ccc(NC(=O)Cc2ccc(NC(=O)C3CCCN(C(=O)CCc4ccccc4)C3)cc2)cc1)C1CC1 (centres undefined),57.8,–,–,–,·,50.4,LYPLA2 ABPP=–
Cn1c(=N)n(CC(=O)c2ccccc2)c2ccccc21,–,–,–,–,–,·,
CCSc1nnc(NC(=O)CCNC(=O)c2ccccc2Cl)s1,·,·,·,–,·,·,
CN(CC1CCOCC1)C(=O)CC1C(=O)NCCN1C/C=C/c1ccccc1 (centres undefined),–,–,–,–,–,·,
CCc1ccc(S(=O)(=O)Nc2ccc(O)c3c(=O)cc(-c4ccccc4Cl)oc23)cc1,–,–,–,–,–,·,
SMILES,LYPLA2 counter,LYPLA1 inh,PME-1 inh,PREPL inhibitor,Fam108B inh,LYPLA2 confirm,others
COc1cc(O)c(C(CC(=O)N2CCCC(C)C2)c2ccc(N(C)C)cc2)c(OC)c1 (centres undefined),–,–,–,–,–,·,
COc1ccc(-c2nc3scc(-c4ccc(OC)c(OC)c4)c3c(=O)o2)cc1,–,–,–,–,–,·,
CCOc1cc(CN2CCSCC2)ccc1O,–,–,–,–,–,·,
O=C(Cc1ccccc1)Nc1nc2ccccc2s1,–,–,–,–,–,·,
Fc1ccccc1COc1ccc(/C=N/n2cnnc2)cc1,26.2,–,–,–,–,–,
O=C(Nc1ccc(N2CCN(C(=O)c3ccc(Cl)cc3)CC2)cc1)c1cccs1,28.5,–,–,–,–,26.8,
CCOC(=O)c1csc(NC(=O)c2ccc3c(c2)OCCO3)n1,–,–,–,–,–,·,
CCCC(=O)Nc1ccc(C(=O)COC(=O)C2CC2C)cc1 (centres undefined),28.7,–,–,–,·,28.1,
C=CCNC(=O)C1CC2Cn3c(nc4cc(Cl)c(Cl)cc43)C2N1C (centres undefined),–,–,–,–,–,·,
COc1cccc(CCN2CCC(CNS(=O)(=O)c3cc(-c4cc(C)no4)ccc3OC)CC2)c1,–,–,–,–,–,·,
COc1ccc(CCNC(=O)c2cc3c(=O)n4ccccc4nc3n(CCCN3CCOCC3)c2=N)cc1OC,–,–,–,–,–,·,
COc1cccc(N2CC(C(=O)Nc3nnc(SCC(=O)NCc4ccco4)s3)CC2=O)c1 (centres undefined),–,–,–,–,–,·,
O=C(N/N=C/c1ccc(OCc2ccccc2)cc1)c1ccncc1,–,–,–,–,–,·,
COc1cc(N)c(Cl)cc1C(=O)OCC(=O)N1c2ccccc2NC(=O)C1(C)C,·,·,·,–,·,·,
O=C(NC1CCOCC1)C1CCC(=O)N(CCc2cccc(F)c2)C1 (centres undefined),–,–,–,–,–,·,
CCc1ccc(C2=CSC3=NCCN23)cc1,–,–,–,–,–,·,
Cc1cc(=O)oc2cc(Oc3ccc([N+](=O)[O-])cc3[N+](=O)[O-])ccc12,37,–,–,–,–,41,
COc1ccc(N2CCN(c3ncnc4c3nnn4Cc3ccccc3Cl)CC2)cc1,35.2,–,–,–,–,39.8,
COc1ccc(N2CCN(C(=O)CN(C)S(=O)(=O)c3cccs3)CC2)cc1,28.5,–,–,–,–,36.2,
COc1ccc(CNC(=O)c2ccc(N3CCC4(CC3)CC(c3ccc(Cl)cc3)=NO4)c(N)c2)cc1,40.1,–,–,–,–,40.8,
Cc1[nH]c2ccccc2c1C(=O)COC(=O)c1ccc2c(=O)n3c(nc2c1)CCC3,–,–,–,–,–,·,
CC1CC(C)CN(CC(O)COCc2ccccc2F)C1 (centres undefined),–,–,–,–,–,·,
COC(=O)N/N=C/c1ccccc1OCCOc1ccc(OC)cc1,35,–,–,–,–,42,
O=C(CN1C(=O)S/C(=C\c2ccccc2F)C1=O)Nc1ccccc1O,–,–,–,–,–,·,
COc1ccc(NC(=O)Cn2cnc3sc(C)c(S(=O)(=O)N4CCOCC4)c3c2=O)c(OC)c1,–,–,–,–,–,·,
CCCc1nn(C)c2c1C(c1cccnc1)C(C#N)=C(N)O2 (centres undefined),28.6,–,–,–,–,–,
CNC(=O)c1nc(C)c(C2(C)CC(c3cccc([N+](=O)[O-])c3)=NO2)s1 (centres undefined),26,–,–,–,–,29,
